Bioassay records (PubChem BioAssay)
Compounds with a hit are over-represented: about 2.1% of the library has one in this group of screens.
Abeta yeast res: A-beta toxicity reversal in yeast. Potency, µM (series often up to 46.1 µM), hits mostly activators. 410,000 compounds, 0.063% hits. yeast expressing A-beta42, growth rescue, OD600, 48 h; response scale: 0% DMSO, 100% iron-clioquinol control. AID 1347071; further: nearly all actives have a fitted effect of over 55% in size
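Growth rescue measured by 600 nm absorbance after 48 h yeast culture at 30 C with compound. Values normalized between DMSO and an equimolar ferric chloride plus clioquinol control.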
TDP43 rescue: inhibitors of TDP-43 toxicity in yeast | TDP-43 expressing yeast growth rescue, BacTiter-Glo, 24 h | Potency, µM (highest dose often 46.1 µM), hits mostly activators | 410,000 compounds, 1.8% hits | AID 652104; further: nearly all actives have a fitted effect of over 50% in size
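Cell-based yeast growth screen: TDP-43 expression induced in galactose, inoculum OD600=0.02 after raffinose pregrowth to mid-log. Read-out BacTiter-Glo luminescence at 24 hr, 30 deg C; inhibition of toxicity seen as signal increase.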
aSyn yeast inh: rescues yeast growth from alpha-synuclein toxicity. Yeast expressing alpha-synuclein, growth rescue, BacTiter-Glo, 24 h. Potency, µM (top dose mostly 46.1 µM), usual class: activators. 370,000 compounds, 0.14% hits. AID 652106; further: nearly all actives have a fitted effect of over 65% in size
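Readout is rescue of growth in alpha-synuclein-expressing yeast, so inhibitors of toxicity appear as activators. Growth after 24 hr at 30 deg C in galactose medium is quantified by luminescence.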
FUS yeast rescue: rescues growth of FUS-expressing yeast | S. cerevisiae FUS-expressing, growth rescue, OD600, 24 h | Potency, µM (top dose mostly 76.6 µM), most hits filed as activators | 390,000 compounds, 0.24% hits | AID 1347120; further: nearly all actives have a fitted effect of over 55% in size
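Galactose (2%) drives FUS expression in yeast precultured in raffinose; seeding density OD 0.005. Test compounds incubated 24hr at 30C and 99% humidity before absorbance at 600 nm was measured.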
Large screens that a line does not name were inactive; ! = a repeat was not active. The call rests on the fitted dose curve; in most records, active means well fitted curve in the direction sought with a large enough effect; inconclusive means small, poorly fitted or top-dose-only effect, or another doubt; inactive means no such curve, though single readings can be large; an effect the other way counts as inactive or inconclusive.

O=C(Cn1c(=O)n(-c2ccc(F)c(Cl)c2)c(=O)c2sc3ccccc3c21)NC1CCCCC1	none (no result: aSyn yeast inh)
CC(C)C[C@H]1COc2cc(Br)ccc2S(=O)(=O)N1Cc1cn(Cc2ccc(Cl)cc2)nn1	none (no result: Abeta yeast res, TDP43 rescue, aSyn yeast inh)
Cc1ccc(NC(=O)c2c(C)nn(-c3ccccc3)c2-n2cccc2)c(Cl)c1	none (no result: aSyn yeast inh)
Cc1ccc(Cl)cc1N1CCN(C(=O)c2ccc(NC(=O)c3nsc4ccccc34)cc2)CC1	FUS yeast rescue inconclusive (no result: aSyn yeast inh)
COc1ccc(CCCc2nnc(SCC(=O)Nc3cc(F)ccc3C)o2)cc1	none (no result: aSyn yeast inh)
Cc1ccc(-c2onc(C)c2C)cc1S(=O)(=O)N1CCCCC1	TDP43 rescue 22.4µM (no result: aSyn yeast inh)
Cc1ccc(SCc2nc(N)nc(Nc3ccccc3C)n2)c(C)c1	Abeta yeast res inconclusive, TDP43 rescue inconclusive
Cc1ccn2c(=O)nc(SCC(=O)Nc3cccc4ccccc34)nc2c1	FUS yeast rescue 22µM
CC1CCC(Nc2nc3c(-c4cccc(C(F)(F)F)c4)nnn3c3ccccc23)CC1 (stereo not drawn)	none (no result: aSyn yeast inh)
O=C(CC1CC2CCC1C2)Nc1nc(-c2ccccn2)cs1 (stereo not drawn)	Abeta yeast res 14µM, TDP43 rescue 18µM, aSyn yeast inh 25µM
CCOc1cc(/C=C/c2ccc3cccc([N+](=O)[O-])c3n2)ccc1O	TDP43 rescue 16µM (no result: FUS yeast rescue)
CCOc1ccc(S(=O)(=O)Nc2nc3ccccc3nc2N2CCN(C)CC2)cc1	none
C/C(=N\O)c1ccc2c3ccccc3n(C)c2c1	none
COc1ccc(CCNC(=O)CCCN2C(=O)c3ccccc3C2=O)cc1	none
COc1ccc(C)cc1NC(=O)C1CC1c1ccccc1 (stereo not drawn)	TDP43 rescue 16µM
COC(=O)c1sccc1NC(=O)Nc1cccc(Cl)c1Cl	none
c1ccc(-c2nnc3sc(-c4ccncc4)nn23)cc1	none
Cc1cccc(NC(=O)c2cn(-c3ccccc3)nc2-c2ccccc2)c1C	FUS yeast rescue inconclusive (no result: aSyn yeast inh)
CC(Sc1nnnn1C)C(=O)Nc1ccc(Oc2ccccc2)cc1 (stereo not drawn)	TDP43 rescue 16µM
Cc1ccc(SCc2nc(N)nc(Nc3ccccc3C)n2)cc1C	TDP43 rescue 18µM, FUS yeast rescue inconclusive
CCCCCCSc1ccc(-c2nc3cnccn3c2NC2CCCCC2)cc1	none
O=C(Cn1c(=O)n(-c2ccccc2Cl)c(=O)c2sc3ccccc3c21)N1CCCC1	none (no result: aSyn yeast inh)
CC(=O)c1ccc(NC(=O)c2nc(-c3ccccc3)n(-c3ccc(C)cc3)n2)cc1	TDP43 rescue 18µM, FUS yeast rescue inconclusive (no result: aSyn yeast inh)
CCCSc1ccc2nc(-c3ccccc3)cn2c1	none (no result: FUS yeast rescue)
Cc1cccc(N2CC(C(=O)Nc3nnc(SCc4ccccn4)s3)CC2=O)c1 (stereo not drawn)	FUS yeast rescue 17.8µM
Cc1ccoc1C(=O)NCc1occc1C(=O)O	none
CCn1c(=O)cc(OCC(=O)N2CCN(c3ccccc3OC)CC2)c2ccccc21	none (no result: aSyn yeast inh)
CC1(Cc2ccc3c(c2)OCO3)C(=O)Nc2c(Cl)ccc(Cl)c21 (stereo not drawn)	TDP43 rescue inconclusive, aSyn yeast inh 22µM
CCc1ccc(CNC(=O)C2COc3ccccc3C2)cc1 (stereo not drawn)	none (no result: aSyn yeast inh)
Cc1nc(CS(=O)(=O)c2ccccc2)cc(Sc2ccccc2Cl)n1	TDP43 rescue 31.6µM
COc1ccc(NC(=O)C2Cc3c(-c4cccc(NC(C)=O)c4)ccnc3O2)cc1 (stereo not drawn)	none
COc1ccc(OCCCC(=O)Nc2nc(-c3ccccn3)cs2)cc1	Abeta yeast res inconclusive, TDP43 rescue 11µM
Fc1ccccc1NC(=S)Nc1ccc(Br)cc1	TDP43 rescue 13µM
O=C(CCS(=O)(=O)c1ccccc1)Nc1nc(-c2ccccn2)cs1	none
CC(C)CN(CCCNC(=O)c1cc(-c2cccs2)nc2ccccc12)CC(C)C	none (no result: aSyn yeast inh)
CCN=C1SC(C(=O)Nc2cccc(OCC)c2)CC(=O)N1CC (stereo not drawn)	none
Cc1ccc(C)c(OC2=NS(=O)(=O)c3ccccc32)c1	none
CC(C)CCn1c(=O)c2cccnc2n(CC(=O)Nc2ccccc2F)c1=O	none (no result: aSyn yeast inh)
Cc1ccc(C(=O)Nc2cccc(N(C)S(C)(=O)=O)c2)cc1S(=O)(=O)Nc1ccccc1	FUS yeast rescue 35µM
O=C(N/N=C/c1ccncc1)c1ccccc1	none
CCCCNC(=O)C[C@H]1C(=O)N(CCCOC)C2=CCCCC[C@]21C(=O)OC	none (no result: Abeta yeast res, TDP43 rescue, aSyn yeast inh)
C[C@H]1COc2cc(Br)ccc2S(=O)(=O)N1Cc1cn(Cc2ccc(F)cc2)nn1	none (no result: Abeta yeast res, TDP43 rescue, aSyn yeast inh)
CNc1nc(N)c([N+](=O)[O-])c(Nc2ccccc2OC)n1	TDP43 rescue 2.5µM
O=C(O)c1cccc(-c2ccc3c(c2)OCO3)c1	TDP43 rescue 12.6µM
COc1ccc(CCCNC(=O)C2Cc3c(-c4ccccc4)ccnc3O2)cc1 (stereo not drawn)	TDP43 rescue 32µM
Cc1ccccc1Nc1nc(N)nc(CSc2ccc(F)cc2)n1	TDP43 rescue 25µM
O=S(=O)(c1cccc2nsnc12)N1CCN(c2ccccc2F)CC1	TDP43 rescue 16µM
Cc1ccc(OCC(=O)Nc2ccc(S(=O)(=O)N3CCCCC3)cc2)c([N+](=O)[O-])n1	none
Cc1ccc(NC(=O)CSc2nc3ccccc3nc2N2CCOCC2)cc1	TDP43 rescue inconclusive, FUS yeast rescue 32µM!
Cc1nnc(Sc2nc3ccccc3o2)c2ccccc12	TDP43 rescue 14µM, aSyn yeast inh inconclusive
Cc1ccc(-c2cc(C(=O)Nc3cccnc3)c3ccccc3n2)o1	FUS yeast rescue 3.2µM
CCCc1cc(C(=O)Cc2ccc(F)cc2)c(O)cc1O	TDP43 rescue inconclusive
COc1cccc(-c2nnc(-c3ccco3)o2)c1	TDP43 rescue 16µM
CC(C)(C)NC(=S)Nc1ccc(Nc2ccccc2)cc1	Abeta yeast res inconclusive
CCCc1cc(-c2nc(N)ncc2-c2csc(C)n2)c(O)cc1OC	TDP43 rescue 13µM
CCCC(C)NC(=O)c1ccc(OCc2ccc(Cl)cc2)c(OC)c1 (stereo not drawn)	TDP43 rescue 22.4µM
CCN(CC)c1ccc(C(=O)Nc2ccccc2)cc1[N+](=O)[O-]	TDP43 rescue 25µM
CN=c1scc(-c2ccco2)n1/N=C/c1ccc(O)c(O)c1	TDP43 rescue 28µM
O=C(Nc1ccc(Cl)c(C(F)(F)F)c1)c1ccncc1	TDP43 rescue 10µM
